Results on 37 compounds are retold here after the supplement of paper PMC9948646.

For this experiment, the system named is gramicidin D channels in DC22:1PC lipid vesicles (bilayer-modifying potency). As to the kind of experiment: initial Tl+ fluorescence quench rate relative to no-drug control (NormRate, gramicidin monomer-dimer shift) (ratio (fold of control)); higher = stronger bilayer-modifying effect (equilibrium shifted toward conducting dimers), active = 1.5 or more. The settings on record: 10 µM; lipid concentration 50 µM; temperature: 25 °C. On the procedure: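 Stopped-flow fluorescence quench assay: ANTS-loaded DC22:1PC large unilamellar vesicles doped with gramicidin D (1:2000), 50 µM lipid, equilibrated 10 min with 10 µM drug (0.1% DMSO), mixed with Tl+ quench buffer at 25°C. Initial quench rate (Tl+ influx) was fitted with a modified stretched exponential and normalised to the no-drug control rate (NormRate); duplicates from two independent LUV preparations (triplicates for 7 drugs).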
As for `CNC(=O)[C@H]1Cc2ccccc2N1C(=O)Cc1ccc(F)cc1`, the “initial Tl+ fluorescence quench rate” value is 1.04 (inactive).
As for `N[C@H](CC(=O)c1ccc(Cl)cc1Cl)C(Cl)(Cl)Cl`, the figure is 1.12 (inactive); as for `Cc1cc(Cl)c(S(=O)(=O)N2CCCC2)cc1OCC(=O)NC1CCCCC1`, 1.19 (inactive); as for `CC1=NN(c2nc3ccccc3s2)C(=O)[C@@H]1Cc1cccc2ccccc12`, 2.18 (active).
The same measure for `CS(=O)(=O)N1CCC(Cn2nc(Cc3cccc4ccccc34)c3c(N)ncnc32)CC1`: 1.47 (inactive).
Regarding `O=C(NC1=NCCS1)c1sc2cc(F)ccc2c1Cl`, the “initial Tl+ fluorescence quench rate” value was 1.06 (inactive).
As for `Clc1ccc(CN2CCN(C3=NCCN3)CC2)cc1Cl`, the figure is 1.2 (inactive).
`C[C@@]1(COc2ccc(N3CCC(Oc4ccc(OC(F)(F)F)cc4)CC3)cc2)Cn2cc([N+](=O)[O-])nc2O1`: the “initial Tl+ fluorescence quench rate” value is 1.1 (inactive).
As for `CCNC(=O)[C@H](C)Nc1nc(-c2cccnc2)nc2sc(C)c(C)c12`, the figure is 1.08 (inactive).
The same measure for `[H]/N=C(/N)Nc1ccc(-c2ccc(-c3ccc(N/C(N)=N/[H])cc3Cl)o2)c(Cl)c1`: 1.53 (active).
As for `Nc1ncnc2c1ncn2[C@@H]1O[C@H](COS(=O)(=O)NC(=O)c2ccccc2O)[C@@H](O)[C@H]1O`, the figure is 1.02 (inactive).
`Nc1ncnc2c1c(-c1cnc3ccccc3c1)nn2CC1CCNCC1`: the “initial Tl+ fluorescence quench rate” value is 1.07 (inactive).
As for `CN(C)CCNC(=O)N1CCCN(c2ncnc3cc(-c4ccccc4)sc23)CC1`, the “initial Tl+ fluorescence quench rate” value is 1.11 (inactive).
Consider `FC(F)(F)c1cnc(Sc2nnc(-c3ccncc3)o2)c(Cl)c1`, for which the “initial Tl+ fluorescence quench rate” value was 1.23 (inactive).
As for `CC[C@H](C)NC(=O)c1ccc(NC(=O)C2(c3ccccc3)CCCC2)cc1`, the figure is 1.75 (active).
For `Cc1ccc2oc(-c3cc(NC(=O)Cc4ccccc4)ccc3Cl)nc2c1`, the “initial Tl+ fluorescence quench rate” value was 1.18 (inactive).
For `Brc1c(-c2ccc3c(c2)OCO3)nc2ncccn12`, the “initial Tl+ fluorescence quench rate” value is 1.12 (inactive).
As for `COc1ccc(-c2nn(C(C)C)c3ncnc(N)c23)cc1OC`, the “initial Tl+ fluorescence quench rate” value is 1.01 (inactive).
The same measure for `Nc1ccc(C(=O)Nc2ccc(-c3nc4ccccc4o3)cc2)cc1`: 1.1 (inactive); for `C[C@@H](C(=O)N1CCCC1)N1CCN(S(=O)(=O)c2ccc(C(C)(C)C)cc2)CC1`: 1.15 (inactive).
As to `O=C(Nc1nc(-c2ccccn2)cs1)[C@H]1C[C@@H]1c1ccccc1F`, the “initial Tl+ fluorescence quench rate” value was 1.41 (inactive).
The same measure for `Cc1cc2ccccc2n1CC(=O)N1C[C@@H](C(=O)N2CCCCC2)Oc2ccccc21`: 1.72 (active).
In the case of `CC(C)(C)c1cc(C(=O)Nc2cccnc2)cc(C(=O)Nc2cccnc2)c1`, the “initial Tl+ fluorescence quench rate” value was 1.39 (inactive).
The same measure for `CCc1nc2ccc(C(=O)NCc3ccc4c(c3)OCO4)cn2c1N(C)Cc1cccs1`: 2.01 (active); for `COc1ccc(-c2cncc3ccc(C(=O)NCCCn4ccnc4)nc23)cc1`: 1.03 (inactive); for `COC(=O)C1=C(C)NC(C)=C(C(=O)OC(C)C)[C@@H]1c1cccc2nonc12`: 1.33 (inactive).
Consider `NC(=O)c1cc(-c2ccsc2)ccc1OCCOc1ccccc1`, for which the “initial Tl+ fluorescence quench rate” value was 1.14 (inactive).
The same measure for `CN1CCN(c2cc(-c3ccc(F)cc3)nc(-c3ccncc3)n2)CC1`: 1.18 (inactive); for `c1csc(-c2cnc3sc(NCC4CCOCC4)nn23)c1`: 1.71 (active).
The same measure for `O=C(NC1CC1)c1ccc(CSCc2ccccc2Cl)o1`: 1.35 (inactive); for `O=C(N[C@H](Cc1ccccc1)C(=O)Nc1ccccc1N1CCOCC1)c1cccs1`: 1.21 (inactive).
With `O=C(Nc1nnc(-c2ccc(Cl)cc2)o1)c1cccc(C(F)(F)F)c1`, the “initial Tl+ fluorescence quench rate” value was 1.07 (inactive).
As for `O=C(NCCc1c[nH]c2ccccc12)c1cc2ccccc2oc1=O`, the figure is 1.95 (active).
With `COc1cncc(-c2cncc(N3CCN(c4ccncc4)CC3)n2)c1`, the “initial Tl+ fluorescence quench rate” value was 1.11 (inactive).
The same measure for `Cc1cccc(Cn2ccc(NC(=O)c3ccc4c(c3)OCO4)n2)c1`: 1.35 (inactive); for `CNc1snc(C)c1C(=O)NCCOc1ccc(OC)cc1`: 1.06 (inactive); for `O=C(C1CCCCC1)N1CC(=O)N2CCc3ccccc3[C@@H]2C1`: 1.04 (inactive).
